Out of some 360,000 compounds screened, about 7,500 (2.1%) were called active. Another 20% or so got no clear call; they are omitted. Only a selection was taken, and actives are over-represented in it overall. Values without a mark were called inactive. Calls follow the shape of the dose curve; as a rule, active = well fitted inhibition curve with a large enough effect; inconclusive = small, poorly fitted or top-dose-only effect, or effect the other way; inactive = flat fitted curve, though single readings scatter.
Experiment: Nrf2 qHTS screen for inhibitors; also: nearly all actives have a fitted effect of over 60% in size
Details: A549 ARE-Fluc reporter, luciferase luminescence, 18-24 h; series mostly up to 46 µM; activity change, negative = inhibition: at the top concentration
Procedure, shortened: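 A549 ARE_Fluc cells, 5000/well, 5% FBS OPTI-MEM; compounds in dose-response, 18-24 h at 37 °C/5% CO2; CellTiter-Fluor viability read (Ex 405/Em 525), then BugLite luciferase luminescence = Nrf2 activity.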
% is scaled to controls: 0 for no effect and ±100 for the full control effect; potency is read from the fitted curve at half-maximal effect.

Row | SMILES | activity change, negative = inhibition | Potency
1 | Cc1ccc2nc(-c3ccc(O)cc3)c(Nc3ccc4c(c3)OCO4)n2c1 | 8.81% | –
2 | COc1cc2nc(NCC(C)c3ccccc3)n3nc(-c4ccccc4)nc3c2cc1OC (configuration not stated) | 22% | –
3 | Cc1ccc(CSc2nc3[nH]ncc3c(=O)[nH]2)cc1 | 2.03% | –
4 | CCCCCCCCn1c2c(c(=N)c3c1CCC3)CCCC2 | – | 9.2 µM (active)
5 | CN1CCN(C(=O)c2ccc(-c3ccc(Br)cc3)o2)CC1 | 11.3% | –
6 | COc1ccc(S(=O)(=O)N2CCOCC2)cc1NC(=O)CSc1nnc(NC2CC2)s1 | -0.078% | –
7 | CC1=C(C(N)=O)C(c2ccc(Br)cc2)n2ncnc2N1 (configuration not stated) | -20% | –
8 | Cc1cc(Br)ccc1NC(=O)c1sc2ncn(CC(=O)N3CCN(c4ccccn4)CC3)c(=O)c2c1C | – | 18.4 µM (active)
9 | CCOCCOC(=O)C1=C(C)NC(=O)NC1c1ccc2c(c1)OCO2 (configuration not stated) | -4.03% | –
10 | CCOC(=O)c1ccc(NC(=O)c2nc[nH]c2C(=O)N[C@@H](CCCCNC(=O)OC(C)(C)C)C(=O)OC(C)(C)C)cc1 | – | 23.1 µM (active)
11 | CCCc1nc2c(c(=O)c3ccccc3n2C)c(=O)n1C1CCCCCC1 | – | 23.1 µM (active)
12 | Cc1ccc(C)c(N2CCN(C(=O)CCc3nc(-c4cccc(C(F)(F)F)c4)no3)CC2)c1 | -25.2% | –
13 | CCOC(=O)N1CCC(NC(=O)c2cnn(-c3cccc(C)c3)c2C2CCN(C(=O)OC(C)(C)C)CC2)CC1 | 11.3% | –
14 | Cc1ccc(C)c(N2CCN(C(=O)C3CCC(CNS(=O)(=O)c4cccs4)CC3)CC2)c1 (configuration not stated) | – | 18.4 µM (active)
15 | CCOC(=O)c1c(C)[nH]c(C)c1S(=O)(=O)N1CCC(C(=O)Nc2ccc(C)c(Cl)c2)CC1 | -27.4% | –
16 | O=C(Nc1cc(S(=O)(=O)Nc2ccc(Cl)cc2)ccc1O)c1ccc(F)cc1F | -0.0591% | –
17 | Cc1ccc(C)c(N2CCN(C(=O)CN3C(=O)COc4ccc(S(=O)(=O)N5CCCCCC5)cc43)CC2)c1 | 6.28% | –
18 | CCN(CC)S(=O)(=O)c1ccc(N(C)CCc2ccc(OC)c(OC)c2)nc1 | -2.74% | –
19 | O=S(=O)(O)c1cc2onnc2c2ccccc12 | 3.56% | –
20 | O=C(/C=C/c1cccc(C(F)(F)F)c1)N1CCN(c2ccccn2)CC1 | – | 23.1 µM (active)
21 | Cc1ccc(-n2c(SCC(=O)N3c4ccccc4Sc4ccccc43)nnc2-c2ccncc2)cc1 | 4.11% | –
22 | Cc1ccc(C)c(-n2c(SCC(=O)O)nc3sc4c(c3c2=O)CCCC4)c1 | -21% | –
23 | NS(=O)(=O)c1ccc(NC(=O)CSc2nnc3c(n2)[nH]c2ccccc23)cc1 | 20.7% | –
24 | COC(=O)CN(C(=S)Nc1ccc(Cl)cc1)C1CC(=O)N(c2ccc(OC)cc2)C1=O (configuration not stated) | -14.1% | –
25 | Cc1ccc(C(=O)CC2(O)C(=O)N(CCc3ccccc3)c3ccc(Br)cc32)cc1 (configuration not stated) | -10.1% | –

Row | SMILES | activity change, negative = inhibition | Potency
26 | Cc1ccc(S(=O)(=O)c2nc(-c3cccs3)oc2N2CCCCC2)cc1 | -22% | –
27 | N#Cc1nc(COc2ccc(-c3ccccc3)cc2)oc1NCc1cccnc1 | – | 13 µM (active)
28 | CCOc1ccc(S(=O)(=O)N2CCN(C(=S)NCC3CCCO3)CC2)cc1 (configuration not stated) | -33.1% | –
29 | Cc1ccc(C)c(N2CCN(Cc3nnc(-c4ccccc4)o3)CC2)c1 | 0.374% | –
30 | Cc1cccc(-n2ncc3c(=O)[nH]c(SCC(=O)Nc4cc(C)on4)nc32)c1 | -6.85% | –
31 | Nc1ccc2c(c1)C(=Cc1cccnc1)c1ccccc1-2 | 22.3% | –
32 | CC1CC(C)(C)n2c(O)c(N=NC(N)=S)c3cccc1c32 (configuration not stated) | – | 14.6 µM (active)
33 | O=C(Nc1ccccc1C(=O)Nc1ccncc1)c1ccc([N+](=O)[O-])cc1 | 6.83% | –
34 | COc1ccc(C2Nc3ccc(NC(=O)COC(C)=O)cc3C(=O)N2Cc2ccccc2)cc1COc1ccc(NC(C)=O)cc1 (configuration not stated) | -7.8% | –
35 | COc1ccccc1N(CCOc1ccccc1)S(=O)(=O)c1ccccc1 | -5.25% | –
36 | COc1ccc(NC(=O)CCN2CCN(CCO)CC2)cc1 | 3.24% | –
37 | Fc1ccc2[nH]c3c(N4CCN(Cc5ccc6c(c5)OCO6)CC4)ncnc3c2c1 | – | 10.3 µM (active)
38 | N/C(=N\OC(=O)Nc1ccc(Cl)c(Cl)c1)c1ncc(C(F)(F)F)cc1Cl | -7.11% | –
39 | O=C(Nc1cccc(S(=O)(=O)N2CCOCC2)c1)C12CC3CC(CC(C3)C1)C2 | 1.01% | –
40 | COc1ccc(-n2c(C)cc(C(=O)CSc3nnc(-c4cccs4)o3)c2C)cc1 | – | 18.4 µM (active)
41 | COc1ccc(C(=O)COC(=O)c2ccc([N+](=O)[O-])s2)cc1OC | 10.6% | –
42 | Cc1ccc(C)c(Cn2c(C)c(CNCc3ccc(F)cc3)c(C(=O)O)c2C)c1 | -8.89% | –
43 | CCCN(CC(=O)Nc1ccccc1C)C(=O)c1ccc(OCC(=O)N2CCOCC2)c(OCC)c1 | 1.1% | –
44 | Cc1ccc(C)c(OCC(=O)Nc2sc3c(c2C#N)CCCC3)c1C | 3.03% | –
45 | CC1CCCN(S(=O)(=O)c2ccc(C(=O)Nc3nnc(-c4ccncc4)o3)cc2)C1 (configuration not stated) | – | 8.2 µM (active)
46 | CC(=O)N1c2ccc(S(=O)(=O)N3CCC(C(=O)NC4CCCCC4C)CC3)cc2CC1C (configuration not stated) | -27.4% | –
47 | Cc1cccc(C(CC(=O)NCC2(c3ccccc3)CCCC2)c2ccccc2)c1O (configuration not stated) | – | 14.6 µM (active)
48 | O=C(NCCNc1ccc([N+](=O)[O-])cc1Cl)c1ccccc1F | – | 16.4 µM (active)
49 | Cc1nn(-c2ccccc2)c(C)c1NC(=O)CCl | -1.19% | –
50 | COC(=O)c1ccc(C2CC(=O)Nc3cc(OC)c(OC)cc32)cc1 (configuration not stated) | -22.5% | –

Row | SMILES | activity change, negative = inhibition | Potency
51 | CC(NC(=O)c1ccccc1)C(=O)OCC(=O)Nc1cccc(S(=O)(=O)N2CCCC2)c1 (configuration not stated) | -4.58% | –
52 | CN(C(=O)CSc1nncc2ccccc12)C1CCCCC1 | 12.5% | –
53 | CCN1/C(=C/C(=S)Nc2ccccc2)Sc2ccccc21 | – | 6.51 µM (active)
54 | O=C1OCC2=C1C(c1ccc(Cl)cc1)c1cc3c(cc1O2)OCO3 (configuration not stated) | -8.02% | –
55 | C[C@H](CO)N1C[C@H](C)[C@@H](CN(C)Cc2ccc(-c3ccccc3)cc2)Oc2ccc(NC(=O)Cn3cnnn3)cc2C1=O | 0.445% | –
56 | Cc1c(C)n(Cc2ccc(Cl)cc2)c2ccc(C(=O)N3CCN(c4ccccc4F)CC3)cc12 | -26.6% | –
57 | COc1ccc(CCNC(=O)c2ccc(-n3c(C)cc4c3CCCC4)cc2)cc1OC | 6.59% | –
58 | O=C(c1ccc(F)cc1)N1CCCC(c2nc(-c3cccs3)no2)C1 (configuration not stated) | 11.9% | –
59 | CCn1c(O)c(N=NC(=O)c2cccc(S(=O)(=O)N3CCCCC3)c2)c2ccccc21 | – | 20.6 µM (active)
60 | COc1ccc(-c2nc3ccccc3s2)cc1NC(=O)COc1ccccc1C | 24.6% | –
61 | O=C(O)C1CCCN(S(=O)(=O)c2cccc3cccnc23)C1 (configuration not stated) | -8.34% | –
62 | O=C(Nc1nc2c(F)cc(F)cc2s1)C1COc2ccccc2O1 (configuration not stated) | 0% | –
63 | Cc1ccccc1NC(=O)NNC(=O)OC(C)(C)C | 4.49% | –
64 | Cc1cc(OCC(=O)Nc2ncn[nH]2)c(C)c(C)c1Br | 5.95% | –
65 | CC(=O)Nc1ccc(S(=O)(=O)N2CCN(S(=O)(=O)c3cccs3)CC2)cc1 | -12.1% | –
66 | Cc1cc(C)cc(NS(=O)(=O)c2ccc(F)cc2)c1 | -8.67% | –
67 | CSc1ncc(Sc2ccccc2)c(C(=O)O)n1 | 0.799% | –
68 | CCOC(=O)c1c(-c2ccccc2)oc2cc(Br)c(O)cc12 | 0.301% | –
69 | COC(=O)c1ccccc1NC(=O)c1ccc(C#N)cc1 | -19.4% | –
70 | Cc1ccc(NC(=O)C2CC(=O)N(c3ccc4c(c3)OCCO4)C2)cc1S(=O)(=O)N1CCCCCC1 (configuration not stated) | – | 5.8 µM (active)
71 | Cc1ccc(NC(=O)Cn2cnc3c(OCc4ccccc4)ncnc32)cc1C | -4.24% | –
72 | CCOC(=O)C1CCN(c2ncnc3c2c(-c2ccccc2)cn3-c2ccc(C)cc2)CC1 | 8.13% | –
73 | O=C1CC(c2nnc(Cc3ccc(Cl)cc3)o2)CN1c1ccccc1 (configuration not stated) | -22.2% | –
74 | CCc1ccc(CN(C)C(=O)CCc2nnc(-c3ccc(-c4ccccc4)cc3)o2)nc1 | – | 18.4 µM (active)
75 | Cc1nc2ccn(Cc3cccnc3)c(=O)c2cc1C(=O)N1CCN(c2ccccc2F)CC1 | 20.3% | –

Row | SMILES | activity change, negative = inhibition | Potency
76 | CN(C)C(=O)CCc1ccc2c3c([nH]c2c1)[C@]1(C)[C@@H](C(=O)N2CCCCC2)C[C@H](CC(=O)NCCC2=CCCCC2)C(=O)N1CC3 | -13.1% | –
77 | COC(=O)[C@]1(Cc2ccccc2)N[C@H](CN(C)S(=O)(=O)c2ccc(OC(F)(F)F)cc2)[C@@H]2C(=O)N(Cc3ccccc3)C(=O)[C@@H]21 | 1.61% | –
78 | COc1ccc2[nH]c(=S)cc(C)c2c1 | 0% | –
79 | COc1ccc(C(=O)NC(=S)NNC(=O)CCc2ccccc2)cc1 | – | 7.31 µM (active)
80 | O=C(Nc1cccc(S(=O)(=O)N2CCCC2)c1)c1cncc(Br)c1 | -20.7% | –
81 | Cc1ccc(C(CC(=O)O)NC(=O)c2ccc(S(=O)(=O)N3CCCC3)cc2)cc1 (configuration not stated) | 0.991% | –
82 | Cc1cccc(CSc2nc3ccncc3n2Cc2ccc(C(=O)O)cc2)c1 | 6.25% | –
83 | Cc1ccc(SCC(=O)Nc2ccc3oc(-c4ccccc4F)nc3c2)cc1 | 4.37% | –
84 | O=[N+]([O-])c1ccc(NS(=O)(=O)c2ccccc2)c(Cl)c1 | – | 11.6 µM (active)
85 | CCS(=O)(=O)N1CCCC(C(=O)NCc2ccc(C)cc2)C1 (configuration not stated) | -11% | –
86 | CCC(=O)N1CCc2cc(Br)cc(S(=O)(=O)CCC(=O)N3CCN(c4ccc(F)cc4)CC3)c21 | 3.12% [at 9.27 µM] | –
87 | COc1cc(/C=N/NC(=O)c2ccoc2C)ccc1OCCN1CCCCC1 | -11.7% | –
88 | CNC(=S)N1CCN(c2ccccn2)CC1 | -6.46% | –
89 | COc1ccc(N2CCN(C3=NS(=O)(=O)C(c4cccc(Br)c4)=C3C)CC2)cc1 | 2.1% | –
90 | Oc1ccc(/C=C/c2c(F)cccc2F)c2cccnc12 | 1.37% | –
91 | NC(=O)c1ncn([C@@H]2O[C@H](CNCc3cnc(N4CCOCC4)s3)[C@@H](O)[C@H]2O)n1 | -1.58% | –
92 | Cc1ccc2onc(CC(=O)N3CCN(c4ccc(Cl)cc4)CC3)c2c1 | 23.1% | –
93 | COc1cccc(N2CCN(S(=O)(=O)c3cc(Br)cc4c3N(C(=O)C3CC3)CC4)CC2)c1 | -6.76% [at 9.27 µM] | –
94 | COc1ccc(C(=O)CSc2nnnn2C)c(OC)c1 | -8.69% | –
95 | Cc1ccc(NC(=O)C(C)Sc2nnc(C3CC3)n2C2CC2)cc1S(=O)(=O)N1CCOCC1 (configuration not stated) | -20.8% | –
96 | Cc1n[nH]c(C)c1S(=O)(=O)N1CCCC(C(=O)NCC2COc3ccccc3O2)C1 (configuration not stated) | -12.5% | –
97 | CC(C)n1ncc2c(C(=O)NCc3ccccc3CN(C)C)cc(C3CC3)nc21 | -4.86% | –

Reference: PubChem BioAssay AID504444 (National Center for Advancing Translational Sciences (NCATS), 2011)
